The results in this text go back to ChEMBL document CHEMBL4808148, “HDAC6 screening dataset using tau-based substrate in an enzymatic assay yields selective inhibitors and activators” (2021).

Broadly, the inhibition is the drop in the measured response relative to a control, in per cent.

The structures appear in SMILES notation. Hit rate of the full screen: of about 5,600 compounds, about 390 (7%) showed an effect of 50% or more. The entries come from a sample that favours strong results as a whole.

The target in this assay is T1, Protein deacetylase HDAC6 (Homo sapiens) (UniProt Q9UBN7).
T1 sequence (whole entry): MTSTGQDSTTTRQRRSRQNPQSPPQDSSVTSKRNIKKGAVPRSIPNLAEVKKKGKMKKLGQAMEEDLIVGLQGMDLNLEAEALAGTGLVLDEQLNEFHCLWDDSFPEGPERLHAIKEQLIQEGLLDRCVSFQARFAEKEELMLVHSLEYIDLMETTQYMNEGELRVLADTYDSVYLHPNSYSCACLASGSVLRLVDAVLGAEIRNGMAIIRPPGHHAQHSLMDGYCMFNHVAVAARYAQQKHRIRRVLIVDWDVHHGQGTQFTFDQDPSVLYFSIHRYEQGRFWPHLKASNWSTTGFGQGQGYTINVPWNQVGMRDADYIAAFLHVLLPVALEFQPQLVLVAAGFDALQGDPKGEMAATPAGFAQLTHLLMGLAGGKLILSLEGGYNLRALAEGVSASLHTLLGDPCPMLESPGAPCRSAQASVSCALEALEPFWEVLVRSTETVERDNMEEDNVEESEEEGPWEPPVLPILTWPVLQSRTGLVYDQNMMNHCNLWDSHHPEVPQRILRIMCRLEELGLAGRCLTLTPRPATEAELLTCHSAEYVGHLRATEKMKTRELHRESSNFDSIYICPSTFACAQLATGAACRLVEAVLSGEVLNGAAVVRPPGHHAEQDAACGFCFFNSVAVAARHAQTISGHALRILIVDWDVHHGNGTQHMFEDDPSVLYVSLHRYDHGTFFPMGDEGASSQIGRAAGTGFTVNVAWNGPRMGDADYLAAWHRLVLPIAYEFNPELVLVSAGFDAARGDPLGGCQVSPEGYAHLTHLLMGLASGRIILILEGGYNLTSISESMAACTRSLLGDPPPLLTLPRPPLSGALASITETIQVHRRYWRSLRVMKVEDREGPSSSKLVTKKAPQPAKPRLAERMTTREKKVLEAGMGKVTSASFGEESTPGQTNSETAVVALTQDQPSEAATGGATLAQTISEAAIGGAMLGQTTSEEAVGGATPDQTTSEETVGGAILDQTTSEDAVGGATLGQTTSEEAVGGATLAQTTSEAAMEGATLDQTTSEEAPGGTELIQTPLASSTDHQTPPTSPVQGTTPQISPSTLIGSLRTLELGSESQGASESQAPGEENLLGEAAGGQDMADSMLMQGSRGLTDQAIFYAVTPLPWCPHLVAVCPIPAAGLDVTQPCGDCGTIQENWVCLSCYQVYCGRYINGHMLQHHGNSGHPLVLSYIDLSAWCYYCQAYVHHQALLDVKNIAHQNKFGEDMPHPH
As to conditions: at 10 µM.
For the compound `CNCCC=C1c2ccccc2C=Cc2ccccc21`, the inhibition was 15.7%.
Turning to `CCc1cnc(N2CCC(c3nc(COc4ccc(-n5cnnn5)cc4)cs3)CC2)nc1`, the inhibition was 14.7%.
With `COc1cccc(CN(C(=O)CC(C)(C)C)[C@H]2C[C@@H](C(=O)N3CCNCC3)N(Cc3ccc4c(c3)OCO4)C2)c1` the figure was 2.2%; with `Fc1ccc(-c2nc3n(c2-c2ccncc2)CCS3)cc1`, -4.98%.
With `CC1(C)S[C@@H]2[C@H](/N=C/N3CCCCCC3)C(=O)N2[C@H]1C(=O)O` the figure was 7.48%.
As for `Cc1ccc([C@@H]2O[C@H](CO)[C@@H](O)[C@H](O)[C@H]2O)cc1Cc1ccc(-c2ccc(F)cc2)s1`, the inhibition stood at -5.59%.
For `Cc1cc(NCCO)nc(-c2ccc(Br)cc2)n1`, the inhibition turned out to be 85.2%.
As to `CCCC(=O)Nc1ncnc2c1ncn2C1O[C@@H]2COP(=O)(O)O[C@H]2[C@H]1OC(=O)CCC` (stereo partly specified), the inhibition is 3.41%.
For `COc1cc2c(cc1-c1c(C)noc1C)ncc1[nH]c(=O)n([C@H](C)c3ccccn3)c12` the value was 12.8%.
With `COc1cc(N2CCC(N(C)C)CC2)ccc1Nc1ncc(Cl)c(Nc2ccccc2P(C)(C)=O)n1` the figure was 3.02%; with `C=C1/C(=C\C=C2/CCC[C@]3(C)[C@@H]([C@H](C)CCCC(C)C)CC[C@@H]23)C[C@@H](O)C[C@@H]1O`, -2.44%.
With `CCCc1cc(C)[nH]c(=O)c1CNC(=O)c1cc(-c2ccc(N3CCN(C(C)C)CC3)nc2)cc2c1cnn2C(C)C` the figure was 8.48%; with `O=C(Nc1cccc(Nc2ncc(Br)c(NCCc3cnc[nH]3)n2)c1)N1CCCC1`, 41.2%; with `O=C(/C=C/c1ccc2c(c1)OCO2)N1CCCCC1`, 97.2%.
Take `Oc1ccc(C(O)CNCCCCCCNCC(O)c2ccc(O)c(O)c2)cc1O` (stereo unspecified): the inhibition stood at -3.51%.
For `COc1ccc2c(C(=S)N(C)CC(=O)O)cccc2c1C(F)(F)F` the value was 8.32%; for `Cn1cnc2[nH]c(=O)[nH]c(=O)c21`, 9.47%.
Take `CCCNC(=O)N1N=C(c2ccc(N)cc2)c2cc3c(cc2C1C)OCO3` (stereo unspecified): the inhibition is 26.2%.
With `CCCCCCCC[N+](C)(C)Cc1ccccc1` the figure was -8.69%; with `O=C(O)COCCN1CCN(C(c2ccccc2)c2ccc(Cl)cc2)CC1` (stereo unspecified), -6.57%; with `Cc1nn(-c2ccccc2)c(C)c1/C=N/N1CCN(Cc2ccccc2)CC1`, 9.22%.
As for `CN(C)/C=N/c1c(I)cc(I)c(CCC(=O)O)c1I`, the inhibition amounted to 6.5%.
For `O=C(c1ccccc1)c1ccc2n1CCC2C(=O)O` (stereo unspecified) the value was 66.7%; for `Cn1c(-c2ccccc2)nnc1S(C)(=O)=O`, 36%; for `Nc1ccn([C@@H]2C(F)=C(CO)[C@@H](O)[C@H]2O)c(=O)n1`, 8.8%.
Turning to `O=C(c1c(O)nc2cc(Cl)ccc2c1O)C1CC1`, the inhibition is -2.41%.
With `O=C1OC(OC(=O)c2cccnc2Nc2cccc(C(F)(F)F)c2)c2ccccc21` (stereo unspecified) the figure was 4.26%; with `CC(C)(C)c1ccc(C(=O)CCCN2CCC(OC(c3ccccc3)c3ccccc3)CC2)cc1`, 25.3%; with `O[C@H]1[C@H](O)[C@@H](O)[C@H](O)[C@@H](O)[C@H]1O`, 22.8%.
With `CC1=C(/C=C/C(=C/C=C/C(C)=C/C(=O)O)c2ccc(C)cc2)C(C)(C)CCC1` the figure was 32.2%.
As for `OCCNCCCOc1cccc(Cl)c1Cl`, the inhibition was 15.6%.
As for `O=C(O)c1ccccc1Nc1cccc(OCc2ccc3ccccc3n2)c1`, the inhibition is 14.8%.
Consider `O=C(Nc1ccc2[nH]ccc2c1)c1ccccc1`, for which the inhibition worked out at 89.7%.
For `O[C@@H](COc1cccc2ncccc12)CN1CCN([C@@H]2c3ccccc3[C@@H]3[C@H](c4ccccc42)C3(F)F)CC1`, the inhibition was 10.7%.
For `Nc1nc2c(ccc3ccccc32)s1` the value was 67.3%; for `OCc1ccc(-c2ccc(-c3ccc(CO)s3)o2)s1`, 102%; for `Cc1c(C(=O)NC2CCCCC2)sc2nc3ccc(N)cc3n12`, 49.8%.
Take `O=C1c2ccccc2C(=O)C1c1ccc(Cl)cc1`: the inhibition was 18.6%.
For `CN(Cc1ccccc1)C(=O)[C@H](Cc1ccc2ccccc2c1)NC(=O)[C@@H]1C[C@@H](O)CN1C(=O)c1cn(C)c2ccccc12` the value was 84.1%; for `CN1CC(=O)N=C1NC(=O)Nc1cccc(Cl)c1`, 89.3%; for `Nc1ncnc2c1ncn2[C@H]1CC[C@@H](CO)O1`, 46%.
For `CC(C)(C)c1ccc(CN(Cc2cccc(OCC(=O)O)c2)S(=O)(=O)c2cccnc2)cc1` the value was 3.1%; for `CCOc1ccc(C(=O)OCCN(CC)CC)cc1`, 4.93%; for `C#C[C@]1(O)CC[C@H]2[C@@H]3CCC4=CC(=O)CC[C@@H]4[C@H]3CC[C@@]21CC`, -8.51%.
For `COc1ccc2cc([C@H](C)C(=O)O)ccc2c1` the value was -2.33%; for `N[C@@H]1CCCN(c2c(/C=C3\SC(=O)NC3=O)cccc2-c2ccccc2)C1`, 104%; for `CN1[C@@H]2CC[C@H]1C[C@@H](OC(=O)c1c[nH]c3ccccc13)C2.CN1[C@@H]2CC[C@H]1C[C@H](OC(=O)c1c[nH]c3ccccc13)C2`, 2.5%.
As to `C=CC(=O)Nc1cc2c(Nc3ccc(F)c(Cl)c3)ncnc2cc1OCCCN1CCOCC1`, the inhibition is 9.13%.
Turning to `COc1ccccc1C(=O)Nc1cccc(NC(=O)c2cccc(C)c2)c1`, the inhibition is 63.7%.
With `COc1ccccc1OC(=O)C(C)c1ccc(CC(C)C)cc1` (stereo unspecified) the figure was 10.7%; with `CCCCc1ccc(NS(=O)(=O)c2ccc(F)cc2)cc1`, 18.6%.
